Test results taken from PubChem BioAssay (EPA / NIEHS).
Results filed as inconclusive are left out. Calls of active or inactive are those of the source. Rule for the calls: active = hit-call score of the fitted dose curve at least 0.9, where 1 is the maximum; inconclusive = response in the unintended direction; inactive = score below 0.9.

Biological target: human Janus Kinase 2 (Jak2), JAK2 (gene 3717) (UniProt O60674)
Assay: NVS_ENZ_hJak2: NovaScreen (NVS) Enzymatic Assay for human Janus Kinase 2 (Jak2) (AID 2283169)
Procedure: NVS_ENZ_hJak2 is a biochemical, single-readout assay that uses extracted gene-proteins in a cell-free assay. Measurements were taken 1 hour after chemical dosing in a 384-well plate.NVS_ENZ_hJak2 is one of one assay component(s) measured or calculated from the NVS_ENZ_hJak2 assay. It is designed to make measurements of enzyme activity, a form of enzyme reporter, as detected with fluorescence intensity signals by Fluorescence and electrophoretic mobility shift technology.Data from the assay component NVS_ENZ_hJak2 was analyzed into 1 assay endpoint. This assay endpoint, NVS_ENZ_hJak2, was analyzed in the positive analysis fitting direction relative to DMSO as the negative control and baseline of activity. Using a type of enzyme reporter, loss-of-signal activity can be used to understand changes in the enzymatic activity as they relate to the gene JAK2. Furthermore, this assay endpoint can be referred to as a primary readout, because this assay has produced multiple assay endpoints where this one serves a enzymatic activity function. To generalize the intended target to other relatable targets, this assay endpoint is annotated to the kinase intended target family, where the subfamily is non-receptor tyrosine kinase.
Binding assays used specific radioligands (tritiated, iodinated) with non-radioactive competitive displacement ligands in agonist or antagonist protocols (as indicated) and various reference compounds and inhibitors to titrate specific binding to receptors and transporters. Most enzyme assays (CYPs, kinases, phosphatases, proteases, HDACs) used recombinant protein and specific substrates (fluorescence mostly, some colorimetric and radioactive) and inhibitors, followed by a biochemical separation of substrate and product. All assays for the biochemical HTS were initially run in duplicate at a single concentration (10 uM for CYP450 assays and 25 uM for all others). Assay-chemical combinations meeting a pre-defined threshold (e.g., 30% inhibition and other criteria defined below) were then run in singleton concentration-response format with maximum concentration of 20 uM for CYPs and 50 uM for all others. Each assay was run with positive and negative controls, and concurrent controls on every plate. The follow-up (secondary) screen tested active chemical-pairs in concentration series, as well as a few additional assays not tested in the primary screen, some selected negative inactives, and several cases re-run in the concentration series for confirmatory purposes.

human Janus Kinase 2 (Jak2), JAK2 (gene 3717), sequence (O60674 whole entry, looked up): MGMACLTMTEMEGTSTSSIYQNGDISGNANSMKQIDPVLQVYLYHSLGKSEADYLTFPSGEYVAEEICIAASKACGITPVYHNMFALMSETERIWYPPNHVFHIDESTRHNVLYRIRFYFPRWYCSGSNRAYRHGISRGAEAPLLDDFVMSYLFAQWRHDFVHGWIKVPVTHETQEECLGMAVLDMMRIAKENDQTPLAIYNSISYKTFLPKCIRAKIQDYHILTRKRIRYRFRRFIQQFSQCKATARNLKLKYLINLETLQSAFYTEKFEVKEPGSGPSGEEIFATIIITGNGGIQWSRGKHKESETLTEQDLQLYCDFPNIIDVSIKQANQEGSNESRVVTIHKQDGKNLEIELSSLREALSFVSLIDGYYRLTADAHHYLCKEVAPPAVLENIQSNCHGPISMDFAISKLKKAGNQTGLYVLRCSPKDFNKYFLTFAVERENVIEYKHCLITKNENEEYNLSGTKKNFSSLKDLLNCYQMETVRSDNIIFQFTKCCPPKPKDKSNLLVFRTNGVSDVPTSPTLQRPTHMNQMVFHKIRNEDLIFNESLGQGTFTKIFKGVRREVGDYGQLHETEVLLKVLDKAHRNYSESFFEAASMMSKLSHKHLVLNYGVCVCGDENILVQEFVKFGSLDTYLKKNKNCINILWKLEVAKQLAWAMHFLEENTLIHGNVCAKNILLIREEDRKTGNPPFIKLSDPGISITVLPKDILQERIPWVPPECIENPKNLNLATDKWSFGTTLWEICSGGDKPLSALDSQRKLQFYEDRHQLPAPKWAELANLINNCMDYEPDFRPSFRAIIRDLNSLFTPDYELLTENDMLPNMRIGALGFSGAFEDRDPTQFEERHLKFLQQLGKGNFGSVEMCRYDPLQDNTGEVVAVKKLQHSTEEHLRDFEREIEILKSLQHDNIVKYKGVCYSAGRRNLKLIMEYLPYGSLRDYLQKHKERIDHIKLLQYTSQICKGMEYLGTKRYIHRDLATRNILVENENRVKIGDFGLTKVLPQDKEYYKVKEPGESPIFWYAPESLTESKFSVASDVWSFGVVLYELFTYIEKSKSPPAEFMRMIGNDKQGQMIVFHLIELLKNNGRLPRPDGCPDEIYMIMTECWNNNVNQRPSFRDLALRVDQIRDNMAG

With `Cc1cc(CCN2CCN(c3nsc4ccccc34)CC2)cc2c1NC(=O)CC2(C)C` as the compound, how does the outcome read?
Its outcome is “inactive”.

`CN1CCN(c2ccccc2/C=C2\SCCN(c3ccc(Cl)c(Cl)c3)C2=O)CC1` was tested. Which outcome did it give?
The outcome was “inactive”.

Which outcome does the source give for `CCN(CC)CCNc1ccc(CNC=O)c2sc3ccc(OC)cc3c(=O)c12` here?
Its outcome is “inactive”.

With `Oc1cc2ccccc2c2ccccc12` as the compound, how does the AC50 read?
Its AC50 is 25 µM (active).

Which AC50 does the source give for `CCCCCCCCCCCCc1ccccc1S(=O)(=O)O` here?
The AC50 was 18.5 µM (active).

`C=C(C)C(=O)OCCC(F)(F)C(F)(F)C(F)(F)C(F)(F)C(F)(F)C(F)(F)F` was tested. Which outcome did it give?
The outcome was “inactive”.

Which outcome does the source give for `CCCCCCCCCCCCCCCS(=O)(=O)Oc1ccccc1` here?
Its outcome is “inactive”.

With `CCCCCCCCOC(=O)CCCCCCCCC(=O)OCCCCCCCC` as the compound, how does the outcome read?
Its outcome is “inactive”.

With `CCCCCCCC(=O)O` as the compound, how does the outcome read?
Its outcome is “inactive”.

Which outcome does the source give for `COCC(C)OCC(C)O` (configuration not stated) here?
Its outcome is “inactive”.

`O=C(O)Cc1cc(I)c(Oc2cc(I)c(O)c(I)c2)c(I)c1` was tested. Which outcome did it give?
The outcome was “inactive”.

How did the outcome turn out when `CC(C)(C)CC(C)(C)c1ccc(O)c(-n2nc3ccccc3n2)c1` was run?
The outcome was “inactive”.
